For 60 compounds, inhibition results are on record in PubChem BioAssay AID1259397 (Fisher Drug Discovery Resource Center, 2018).

The structures appear in SMILES notation. Several values for one entry are separate records, joined by “and”; a condition that tells them apart may be missing. Identical values can stand only once. Out of some 130,000 compounds screened, about 230 (0.18%) were called active. The full list was thinned out, with actives kept by preference. Unmarked numbers belong to inactive results.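 How the source made its calls: active means inhibition of cGAS enzyme activity at or above 60%; inactive means the rest.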

This assay deals with Cyclic GMP-AMP synthase (Mus musculus) (UniProt Q8C6L5). The experiment in a line: inhibitors of Mus musculus cyclic GMP-AMP synthase, initial high-throughput assay, cell-free, RapidFire MS (AID 1259397).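 Further: enzyme stimulated by 45 bp dsDNA with ATP and GTP substrates; cGAMP share of summed cGAMP plus half ATP and half GTP signals.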 To be noted: recombinant mouse cGAS, cGAMP by RapidFire MS; at 12.5 µM; active compounds read high.
Sequence of Cyclic GMP-AMP synthase (Mus musculus) (Q8C6L5 whole entry, looked up): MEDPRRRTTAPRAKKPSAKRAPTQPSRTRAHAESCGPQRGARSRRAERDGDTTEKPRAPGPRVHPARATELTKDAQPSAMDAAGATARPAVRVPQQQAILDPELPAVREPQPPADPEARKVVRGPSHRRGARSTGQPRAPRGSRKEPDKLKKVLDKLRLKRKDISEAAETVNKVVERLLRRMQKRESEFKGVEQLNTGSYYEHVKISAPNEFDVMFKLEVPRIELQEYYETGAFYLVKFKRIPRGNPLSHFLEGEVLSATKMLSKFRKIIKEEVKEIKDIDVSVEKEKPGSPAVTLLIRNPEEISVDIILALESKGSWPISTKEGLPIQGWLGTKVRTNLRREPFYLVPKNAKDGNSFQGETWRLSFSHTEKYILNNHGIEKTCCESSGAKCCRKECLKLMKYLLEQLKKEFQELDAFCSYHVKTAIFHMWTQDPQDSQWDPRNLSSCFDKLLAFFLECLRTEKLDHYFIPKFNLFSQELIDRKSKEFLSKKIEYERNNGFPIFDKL
In general, inhibition refers to the relative decrease from the control value, in per cent. With `O=C(CSc1nnc(-c2ccco2)o1)NC1CC1`, the inhibition is -7.76%. Then `COc1ccccc1/C=C/C=C1\N=C(c2ccc(C(C)(C)C)cc2)OC1=O`, with -5.55%; and `O=C(C=Cc1ccsc1)N1CCN(S(=O)(=O)c2cc(F)ccc2F)CC1`, with -8.87%. Regarding `O=C(CCSCc1ccccn1)NCc1ccc(Br)s1`, the inhibition was 7.74%. The same measure for `CCC1CCC(N(CC(=O)NC(C)C(=O)N(C)C)C(C)c2ccc(F)cc2)CC1` (stereo not given): -8.3%; for `Cc1ncc(-c2c(-c3ccccc3)ncn2Cc2csc(N)n2)[nH]1`: -18.8%. As to `CC(C)(C)n1ncc2c(=O)n(NC(=O)c3ccc(C(F)(F)F)cc3)cnc21`, the inhibition was -4.85%. Then `CCc1ccc(Cl)c(CC)c1NC(=O)c1cnccn1`, with -4.79%; and `Cc1ccc(NC(=O)CN2CCCN(c3ccc(C(F)(F)F)cn3)CC2)cc1`, with -2.92%. Regarding `O=C(O)CCCc1ccc(Br)s1`, the inhibition is 92.3% (active). Then `O=C(O)CCCc1ccccc1`, with 0.216% and -7.46% and -8.15%; and `O=C1COCc2ccc(-c3cccnc3)cc2N1CC1CC1`, with -11.8%.

With `O=C1NC(=S)SC1=Cc1ccccc1F`, the inhibition was 62.6% (active). The same measure for `C=CCNC(=O)c1cccnc1-c1ccc(OC)c2ncccc12`: -6.67%; for `Cc1cc(CN2CCN3C(=O)CNC(=O)C3C2)ccc1N1CCCC1` (stereo not given): -4.4%.

With `CCOc1cn2c(cc1=O)C(=O)N(CCNC(=O)c1ccc(C)cc1)CC2`, the inhibition is -4.57%.

With `CCC(N)(C(=O)OC)c1ccccc1` (stereo not given), the inhibition was -5.42%. Then `O=C(CC1CSc2nccc(=O)n21)Nc1ccc(Oc2ccccc2)cc1` (stereo not given), with -4.45%; and `Cc1cc(C)c(S(=O)(=O)Nc2ccc(-c3cn4ccc(C)nc4n3)cc2)c(C)c1`, with -25.3%. The same measure for `N#Cc1ccc(F)c(COC(=O)c2cncc(Br)c2)c1`: 6.6%. With `Cc1cc(C)n(CCNC(=O)CN2CCN(c3ccc4c(c3)OCCO4)C2=O)n1`, the inhibition was -5.72%. Then `CC(=O)N(C)c1ccc(NC(=O)CNCCc2cccs2)cc1`, with -11.1%; and `COc1ccccc1CNC(=O)CC1C(=O)NCCN1Cc1ccccc1C` (stereo not given), with -7.58%. Then `O=C1NC(=O)C(=Cc2ccc(C(=O)O)cc2)S1`, with 35.6%. Take `CCCn1c(=O)n(C)c(=O)c2c(SCC(=O)C(C#N)=C(C)N)nc(CC(C)C)nc21`: the inhibition was -1.38%. The same measure for `O=C(CCn1cnc2ccccc2c1=O)Nc1cc2c(cc1Br)OCCO2`: -1.61%. Then `CC1CN(Cc2ccccc2F)CCO1` (stereo not given), with -0.301%; and `N#Cc1ccc(NC(c2ccccc2)c2ccccn2)nc1` (stereo not given), with 9.13%. The same measure for `O=c1oc2c(CN3CC4CC(C3)c3cccc(=O)n3C4)c(O)ccc2cc1-c1nc2ccccc2s1` (stereo not given): -0.297%; for `CC(C)C1CN(C(=O)CCn2cncn2)CCCN1Cc1ccc(F)cc1` (stereo not given): -18%. With `Cc1ccc(-c2cnc(C(O)c3cccc(C)c3C)[nH]2)cc1` (stereo not given), the inhibition is -3.19%.

Turning to `CC(=O)OC(OC(C)=O)c1coc2c(F)cccc2c1=O`, the inhibition was 2.77%.

In the case of `CCc1ccc(C(=O)NNC(=S)Nc2sc(CC)cc2C(=O)OC)s1`, the inhibition is -2.22%. Take `O=S(=O)(c1ccc(Oc2nc(C(F)(F)F)nc3ccccc23)cc1)N1CCOCC1`: the inhibition is -25.2%.

For the compound `CC(N)=C(C#N)C(=O)COC(=O)c1ccc([N+](=O)[O-])o1`, the inhibition was -1.77%. Then `COc1ccc(-c2csc(=Nc3cc(OC)cc(OC)c3)n2NC(=O)C(C)Oc2ccc(Cl)cc2C)cc1` (stereo not given), with 1.02%; and `CCCN(C(=O)c1ccc(-n2ccnc2)cc1)C1CCCC1`, with -16.4%; and `OCC1(Cc2ccccc2Cl)CCN(C2CCN(c3ccccc3)CC2)CC1`, with -7.34%.

As to `Fc1ccc(-c2[nH]ncc2CNCc2ccc(OC(F)(F)F)cc2)c(F)c1`, the inhibition was -8.38%. Then `CC(C)Cc1ccc(C(=O)c2cccs2)cc1`, with 2.67%. The same measure for `O=C(CCc1nc2ccccc2s1)NC1CCN(Cc2ccccc2)C1` (stereo not given): -1.33%. The same measure for `COc1ccccc1CCc1nnc(CCC(=O)NC(C)CCn2cccn2)o1` (stereo not given): 2.62%; for `O=S(=O)(c1ccc2c(c1)OCCCO2)N1CCCC(c2nc3ccccc3s2)C1` (stereo not given): 10%; for `Cc1nc2ccc(C(=O)N3CCC4(CC3)Nc3ccccc3C(=O)N4CCO)cc2[nH]1`: -0.499%.

For `Cc1nn(C)c(C)c1C(=O)N(C)Cc1ccc(Cl)cc1`, the inhibition is -0.861%.

With `Cc1[nH]n(-c2nc(O)c(C)c(=O)[nH]2)c(=O)c1CCO`, the inhibition was -3.37%.

As to `Cc1ccc(C(=O)NCC(NC(=O)c2ccc(C)nc2)C(C)C)cn1` (stereo not given), the inhibition was 3.43%. Then `O=C(NCCC(F)(F)F)c1csc(N2CCN(Cc3ccccc3)C2=O)n1`, with -6.72%; and `COc1cc(NC(=O)[C@@H](C)N2Cc3ccc(NCC(C)C)nc3C2=O)cc(OC)c1`, with 7.27%; and `COCCCn1c(C)c(C)n2c3c(=O)n(CC(C)C)c(=O)n(C)c3nc12`, with -5.91%. Take `CCOc1ccc(CNC(=O)Cc2sc(=S)[nH]c2C)cc1F`: the inhibition is -6.57%. On to `COc1cccc(N(CN2C(=O)c3ccccc3C2=O)C(C)=O)c1`, for which the inhibition is 22.9%. In the case of `CCn1ccnc1CN(C)C(=O)c1cc(COc2cccc3cnccc23)on1`, the inhibition was -1.51% and -6.44%. The same measure for `CCCN1C(=O)CCc2cc(NC(=O)COC)ccc21`: -1.31%; for `CC(=O)Nc1ccc(Cl)c(C(=O)NC(CCn2ccnc2)c2ccccc2)c1` (stereo not given): -10.1%. For the compound `C=CC[C@H]1CC(C)=C[C@H](CC=C)N1C(=O)c1cnc2cccc(C)n2c1=O`, the inhibition is -2.04%. Then `CCCn1c(=O)c2c(nc3n2CCN3c2cc(C)ccc2C)n(C)c1=O`, with -2.17%; and `O=C(Nc1ccc(F)cc1)Nc1ccc(OC(F)F)cc1`, with -13.8%; and `CC(C)c1cc(C2CCN(C(=O)CN3CCOC3=O)CC2)[nH]n1`, with -25.2%.

For the compound `Cc1cc2nc3c(=O)[nH]c(=O)nc-3n(C[C@H](O)[C@H](O)[C@H](O)CO)c2cc1C`, the inhibition was 87.9% (active).
